{"source": "paper PMC3315485", "about": "“Probing the Informational and Regulatory Plasticity of a Transcription Factor DNA–Binding Domain”", "note": "Substitutions are numbered along the chain they refer to."}
{"biological_target": "T1, MarA wild type (WQR) (Escherichia coli, UniProt P0ACH5 1-127)", "T1 sequence": "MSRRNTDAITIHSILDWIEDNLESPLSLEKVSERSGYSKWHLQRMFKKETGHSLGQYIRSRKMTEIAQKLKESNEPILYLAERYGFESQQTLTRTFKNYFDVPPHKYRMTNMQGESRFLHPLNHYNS", "experiment": "MITOMI; MITOMI, 295 K (22 C); buffer, salt and pH not stated in the material; high values mean tight binding", "settings": "protein: ivt; label: fluorescent; dsDNA, one strand shown", "how_it_was_run": "(§1)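 MarA protein variants were produced by in vitro transcription and translation using the RTS E. coli HY kit, with tRNA-lys-bodipy-fl added for fluorescent labelling. Each variant was screened by MITOMI against 64 synthesized versions of the mar binding site, and protein and DNA fluorescence were read on Genepix at 295K. Association constants came from MITOMI, and each site's value is relative to the highest-affinity site for that protein variant.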"}
{"sequence": "ATGTCCCGTTTTGCTAAAT", "binding signal": "0.181 Ka relative to the best site of the variant"}
{"sequence": "ATGGAGCGTTTTGCTAAAT", "binding signal": "0.262 Ka relative to the best site of the variant"}
{"sequence": "ATGCTGCGTTTTGCTAAAT", "binding signal": "0.442 Ka relative to the best site of the variant"}
{"sequence": "ATGGCGCGTTTTGCTAAAT", "binding signal": "0.334 Ka relative to the best site of the variant"}
{"sequence": "ATGAGTCGTTTTGCTAAAT", "binding signal": "0.239 Ka relative to the best site of the variant"}
{"sequence": "ATGCTTCGTTTTGCTAAAT", "binding signal": "0.341 Ka relative to the best site of the variant"}
{"sequence": "ATGGAACGTTTTGCTAAAT", "binding signal": "0.299 Ka relative to the best site of the variant"}
{"sequence": "ATGACACGTTTTGCTAAAT", "binding signal": "0.709 Ka relative to the best site of the variant"}
{"sequence": "ATGCTCCGTTTTGCTAAAT", "binding signal": "0.244 Ka relative to the best site of the variant"}
{"sequence": "ATGCGTCGTTTTGCTAAAT", "binding signal": "0.26 Ka relative to the best site of the variant"}
{"sequence": "ATGCCGCGTTTTGCTAAAT", "binding signal": "0.414 Ka relative to the best site of the variant"}
{"sequence": "ATGCGGCGTTTTGCTAAAT", "binding signal": "0.318 Ka relative to the best site of the variant"}
{"sequence": "ATGACTCGTTTTGCTAAAT", "binding signal": "0.378 Ka relative to the best site of the variant"}
{"sequence": "ATGAATCGTTTTGCTAAAT", "binding signal": "0.215 Ka relative to the best site of the variant"}
{"sequence": "ATGTGACGTTTTGCTAAAT", "binding signal": "0.253 Ka relative to the best site of the variant"}
{"sequence": "ATGTACCGTTTTGCTAAAT", "binding signal": "0.215 Ka relative to the best site of the variant"}
{"sequence": "ATGCAGCGTTTTGCTAAAT", "binding signal": "0.293 Ka relative to the best site of the variant"}
{"sequence": "ATGAAACGTTTTGCTAAAT", "binding signal": "0.124 Ka relative to the best site of the variant"}
{"sequence": "ATGATTCGTTTTGCTAAAT", "binding signal": "0.264 Ka relative to the best site of the variant"}
{"sequence": "ATGTGCCGTTTTGCTAAAT", "binding signal": "0.245 Ka relative to the best site of the variant"}
{"sequence": "ATGTCTCGTTTTGCTAAAT", "binding signal": "0.301 Ka relative to the best site of the variant"}
{"sequence": "ATGAAGCGTTTTGCTAAAT", "binding signal": "0.256 Ka relative to the best site of the variant"}
{"sequence": "ATGACGCGTTTTGCTAAAT", "binding signal": "0.362 Ka relative to the best site of the variant"}
{"sequence": "ATGTAGCGTTTTGCTAAAT", "binding signal": "0.284 Ka relative to the best site of the variant"}
{"sequence": "ATGCACCGTTTTGCTAAAT", "binding signal": "0.261 Ka relative to the best site of the variant"}
{"sequence": "ATGGTACGTTTTGCTAAAT", "binding signal": "0.294 Ka relative to the best site of the variant"}
{"sequence": "ATGGACCGTTTTGCTAAAT", "binding signal": "0.196 Ka relative to the best site of the variant"}
{"sequence": "ATGGGTCGTTTTGCTAAAT", "binding signal": "0.232 Ka relative to the best site of the variant"}
{"sequence": "ATGTGGCGTTTTGCTAAAT", "binding signal": "0.242 Ka relative to the best site of the variant"}
{"sequence": "ATGGGACGTTTTGCTAAAT", "binding signal": "0.34 Ka relative to the best site of the variant"}
{"sequence": "ATGGCCCGTTTTGCTAAAT", "binding signal": "0.293 Ka relative to the best site of the variant"}
{"sequence": "ATGGTGCGTTTTGCTAAAT", "binding signal": "0.304 Ka relative to the best site of the variant"}
{"biological_target": "T2, MarA RQR (Escherichia coli, UniProt P0ACH5 1-127, W40R)", "T2 sequence": "T1 sequence with W40R", "experiment": "MITOMI; MITOMI, 295 K (22 C); buffer, salt and pH not stated in the material; high values mean tight binding", "settings": "protein: ivt; label: fluorescent; dsDNA, one strand shown", "how_it_was_run": "as §1"}
{"sequence": "ATGTCCCGTTTTGCTAAAT", "binding signal": "1 Ka relative to the best site of the variant"}
{"sequence": "ATGGAGCGTTTTGCTAAAT", "binding signal": "0.119 Ka relative to the best site of the variant"}
{"sequence": "ATGCTGCGTTTTGCTAAAT", "binding signal": "0.169 Ka relative to the best site of the variant"}
{"sequence": "ATGGCGCGTTTTGCTAAAT", "binding signal": "0.577 Ka relative to the best site of the variant"}
{"sequence": "ATGAGTCGTTTTGCTAAAT", "binding signal": "0.136 Ka relative to the best site of the variant"}
{"sequence": "ATGCTTCGTTTTGCTAAAT", "binding signal": "0.157 Ka relative to the best site of the variant"}
{"sequence": "ATGGAACGTTTTGCTAAAT", "binding signal": "0.208 Ka relative to the best site of the variant"}
{"sequence": "ATGACACGTTTTGCTAAAT", "binding signal": "0.337 Ka relative to the best site of the variant"}
{"sequence": "ATGCTCCGTTTTGCTAAAT", "binding signal": "0.108 Ka relative to the best site of the variant"}
{"sequence": "ATGCGTCGTTTTGCTAAAT", "binding signal": "0.144 Ka relative to the best site of the variant"}
{"sequence": "ATGCCGCGTTTTGCTAAAT", "binding signal": "0.195 Ka relative to the best site of the variant"}
{"sequence": "ATGCGGCGTTTTGCTAAAT", "binding signal": "0.0951 Ka relative to the best site of the variant"}
{"sequence": "ATGACTCGTTTTGCTAAAT", "binding signal": "0.586 Ka relative to the best site of the variant"}
{"sequence": "ATGAATCGTTTTGCTAAAT", "binding signal": "0.091 Ka relative to the best site of the variant"}
{"sequence": "ATGTGACGTTTTGCTAAAT", "binding signal": "0.11 Ka relative to the best site of the variant"}
{"sequence": "ATGTACCGTTTTGCTAAAT", "binding signal": "0.142 Ka relative to the best site of the variant"}
{"sequence": "ATGCAGCGTTTTGCTAAAT", "binding signal": "0.105 Ka relative to the best site of the variant"}
{"sequence": "ATGAAACGTTTTGCTAAAT", "binding signal": "0.0424 Ka relative to the best site of the variant"}
{"sequence": "ATGATTCGTTTTGCTAAAT", "binding signal": "0.122 Ka relative to the best site of the variant"}
{"sequence": "ATGTGCCGTTTTGCTAAAT", "binding signal": "0.134 Ka relative to the best site of the variant"}
{"sequence": "ATGTCTCGTTTTGCTAAAT", "binding signal": "0.956 Ka relative to the best site of the variant"}
{"sequence": "ATGAAGCGTTTTGCTAAAT", "binding signal": "0.0942 Ka relative to the best site of the variant"}
{"sequence": "ATGACGCGTTTTGCTAAAT", "binding signal": "0.33 Ka relative to the best site of the variant"}
{"sequence": "ATGTAGCGTTTTGCTAAAT", "binding signal": "0.0898 Ka relative to the best site of the variant"}
{"sequence": "ATGCACCGTTTTGCTAAAT", "binding signal": "0.132 Ka relative to the best site of the variant"}
{"sequence": "ATGGTACGTTTTGCTAAAT", "binding signal": "0.124 Ka relative to the best site of the variant"}
{"sequence": "ATGGACCGTTTTGCTAAAT", "binding signal": "0.106 Ka relative to the best site of the variant"}
{"sequence": "ATGGGTCGTTTTGCTAAAT", "binding signal": "0.141 Ka relative to the best site of the variant"}
{"sequence": "ATGTGGCGTTTTGCTAAAT", "binding signal": "0.105 Ka relative to the best site of the variant"}
{"sequence": "ATGGGACGTTTTGCTAAAT", "binding signal": "0.136 Ka relative to the best site of the variant"}
{"sequence": "ATGGCCCGTTTTGCTAAAT", "binding signal": "0.811 Ka relative to the best site of the variant"}
{"sequence": "ATGGTGCGTTTTGCTAAAT", "binding signal": "0.115 Ka relative to the best site of the variant"}
